# Molecular target: IMMP2L
# Assay: pooled miR-30 sensor sort-seq; sequence = guide strand
# Conditions: shRNA
# Further: reference of the scale not given here.
row,Sequence,sensor-assay potency score (higher = more potent)
1,AATGATACAATGTCACCACGGT,0.432
2,ATCGATGCTCCTTCTACTCTTG,-0.658
3,TAAATATTTCTCGCACAGCATC,-1.39
4,TCTACTCTTGCCACACAGGCGA,-0.683
5,TTCAAGAGCAATCACTCTCTTA,-0.135
6,TCTTAATGATCTTCTGTTCTGG,0.00439
7,TTCAAAAGCACCACATCAGATG,-0.957
8,TTGATGTATCTTTTCACCCACC,-0.733
9,TCAAAATTCCTCACTTTCCAGT,-0.183
10,TATGGTTCTGACAATATCTCCT,0.439
11,TTCAAAGAAGGCTGCATCGATG,-1.29
12,TAATGATCTTCTGTTCTGGGTT,-0.0559

# Molecular target: INF2
# Assay: as above
# Conditions: shRNA
row,Sequence,sensor-assay potency score (higher = more potent)
1,TTTCAGGATGCTCTCACTCTGG,-0.623
2,TTCATGACAATGCTGAAGCGGT,-0.245
3,TTCAATCTCGTGCTTCTCGGGA,-0.3
4,TAGCTCAAACACCTGCTTCTTC,-0.118
5,TTGAGGTTCAGGCTCTTCTTGG,-1.01

# Source: the OligoGym collection
